Potency, activity change, negative = cytotoxicity and activation data for 37 compounds are collected here from PubChem BioAssay (Tox21).

Results filed as inconclusive are left out. A call without a number means that no potency is given here. Unmarked numbers belong to inactive results. The source made the active and inactive calls. Calls come from the whole dose curve; as a rule, active = well fitted curve in the direction sought with a large enough effect in the repeat runs; inconclusive = weak or mixed curves; inactive = no such curve, though single readings can be large; an effect the other way counts as inactive or inconclusive.

System in the first experiment: not listed separately
The experiment can be described thus: Caspase-3/7 induction in HepG2 cells by small molecules, qHTS cell viability counter screen (AID 1346981). Note: nearly all actives have a fitted effect of over 30% in size. The conditions noted are these: CellTiter-Fluor fluorescence, 17 h; series mostly up to 92.4 µM. The method, boiled down: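 The parent HepG2 line is plated at 2,000 cells per well and rested 5 hr before compound pinning from DMSO stocks. Following a 16-hr treatment at 37 C, a fluorogenic live-cell substrate (CellTiter-Fluor) reports viability after 1 hr.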
With `C=CCCCCCCCCCCCC`, the Potency entry was “inactive”.

As for `C=C(C)C(=O)OCCOP(=O)(O)OCCOC(=O)C(=C)C`, the Potency entry is “inactive”.

For `CC(C)CC(=O)O`, the Potency result was “inactive”.

`CC(C)C[C@H](NC(=O)CNC(=O)[C@H](Cc1ccc(O)cc1)NC(=O)[C@H](CO)NC(=O)[C@H](Cc1c[nH]c2ccccc12)NC(=O)[C@H](Cc1cnc[nH]1)NC(=O)[C@@H]1CCC(=O)N1)C(=O)N[C@@H](CCCN=C(N)N)C(=O)N1CCC[C@H]1C(=O)NCC(N)=O` (stereo in doubt): the Potency result is “inactive”.

As for `O=C(CS(=O)Cc1ccco1)NC/C=C\COc1cc(CN2CCCCC2)ccn1` (stereo unspecified), the Potency entry is “inactive”.

Take `C=COCCOCCOCCOC=C`: the Potency result was “inactive”.

In the case of `Cc1cccc(OCC(O)CNC(C)(C)C)c1C` (stereo unspecified), the Potency entry was “inactive”.

In the case of `C=C(C)C(=O)OCCNC(C)(C)C`, the Potency result is “inactive”.

On to `FC(F)(F)c1ccccc1-n1ccnc1`, for which the Potency result is “inactive”.

As to `NCCS`, the Potency entry is “inactive”.

With `COP(=O)(OC)OC(c1ccc(Cl)cc1)P(=O)(OC)OC` (stereo unspecified), the Potency result is “inactive”.

On to `COc1ccc(-c2cc(=O)c3c(O)cc(O[C@@H]4O[C@H](CO[C@@H]5O[C@@H](C)[C@H](O)[C@@H](O)[C@H]5O)[C@@H](O)[C@H](O)[C@H]4O)cc3o2)cc1O`, for which the Potency result is “inactive”.

Regarding `Cc1nc2n(c(=O)c1CCN1CCC(c3noc4cc(F)ccc34)CC1)CCC[C@H]2O`, the activity change, negative = cytotoxicity is 0.92% [at 19 µM].

For the compound `C[C@H](N)[C@H](O)c1cccc(O)c1`, the Potency result was “inactive”.

For the compound `COc1cc(C(=S)N2CCOCC2)cc(OC)c1OC`, the Potency result was “inactive”.

Regarding `CC(C)C(=O)OCc1cccc(OC(=O)[C@@H]2N3C(=O)[C@@H](NC(=O)Cc4ccccc4)[C@H]3SC2(C)C)c1`, the Potency result was “inactive”.

On to `CCN(CC)CC(=O)Nc1c(C)cccc1C`, for which the Potency entry was “inactive”.

`OCCCCC(O)CO` (stereo unspecified): the Potency result was “inactive”.

Consider `CC(S)C(=O)NCC(=O)O` (stereo unspecified), for which the Potency entry was “inactive”.

Turning to `Cc1cccc(C)c1OCC(C)N` (stereo unspecified), the Potency entry is “inactive”.

With `CC/C=C\CC1=C(C)CCC1=O`, the Potency entry was “inactive”.

In the case of `CC(=O)CCCCn1c(=O)c2c(ncn2C)n(C)c1=O`, the Potency result was “inactive”.

With `C[C@@H](O)[C@H]1C(=O)N2C(C(=O)O)=C(SCCN=CN)C[C@H]12`, the Potency result is “inactive”.

On to `CCN1CCc2nc(N)oc2CC1`, for which the Potency entry is “inactive”.

As for `C[C@H](CCC(=O)O)[C@H]1CC[C@H]2[C@@H]3C(=O)C[C@@H]4CC(=O)CC[C@]4(C)[C@H]3CC(=O)[C@]12C`, the Potency entry was “inactive”.

In the case of `O=C1c2ccccc2C(=O)C1c1ccccc1`, the Potency entry is “inactive”.

Regarding `Cc1cc2cc3c(C)cc(=O)oc3c(C)c2o1`, the Potency entry is “inactive”.

For the compound `CC(=C(CCOC(=O)C(C)C)SSC(CCOC(=O)C(C)C)=C(C)N(C=O)Cc1cnc(C)nc1N)N(C=O)Cc1cnc(C)nc1N`, the Potency entry is “inactive”.

With `CC1(CO)CN(c2ccccc2)NC1=O` (stereo unspecified), the Potency result is “inactive”.

For `Nc1ncnc(Nc2ccccc2)n1`, the Potency entry was “inactive”.

Turning to `C=C(C)C(=O)OCCN(CC)CC`, the Potency entry was “inactive”.

Take `COC(=O)[C@@H]1[C@H]2C[C@H]3c4[nH]c5ccccc5c4CCN3C[C@@H]2CC[C@@H]1O`: the Potency entry was “inactive”.

As for `C=C(C)C1CCC(C)(O)CC1` (stereo unspecified), the Potency result is “inactive”.

For the compound `CO[C@@H]1[C@@H](OC(N)=O)[C@@H](O)[C@H](Oc2ccc3c(O)c(NC(=O)c4ccc(O)c(CC=C(C)C)c4)c(=O)oc3c2C)OC1(C)C`, the Potency entry is “inactive”.

For the compound `CCOc1cc(NC(C)=O)ccc1C(=O)OC`, the Potency result is “inactive”.

Take `COCCOCCOCCOCCOCCO`: the Potency entry is “inactive”.

Take `O=C1c2ccccc2C(=O)c2cc(S(=O)(=O)O)ccc21`: the Potency entry is “inactive”.

For the next experiment, the target named is Nuclear receptor subfamily 1 group I member 2 (Homo sapiens) (UniProt O75469). Put plainly: Human pregnane X receptor (PXR) small molecule agonists, qHTS assay (AID 1346982). Note: nearly all actives have a fitted effect of over 35% in size. Note: potency is the fitted concentration of half-maximal effect. The conditions noted are these: PXR-Luc HepG2, CYP3A4 luciferase reporter, 24 h; series mostly up to 92.4 µM. The method, boiled down: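 After plating in 5% charcoal-stripped FBS and a 5 hr rest, PXR-Luc HepG2 cells received compounds in DMSO. Following 24 hr at 37 C, ONE-Glo was added and light output read.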
Nuclear receptor subfamily 1 group I member 2 (Homo sapiens), sequence (O75469 whole entry, looked up): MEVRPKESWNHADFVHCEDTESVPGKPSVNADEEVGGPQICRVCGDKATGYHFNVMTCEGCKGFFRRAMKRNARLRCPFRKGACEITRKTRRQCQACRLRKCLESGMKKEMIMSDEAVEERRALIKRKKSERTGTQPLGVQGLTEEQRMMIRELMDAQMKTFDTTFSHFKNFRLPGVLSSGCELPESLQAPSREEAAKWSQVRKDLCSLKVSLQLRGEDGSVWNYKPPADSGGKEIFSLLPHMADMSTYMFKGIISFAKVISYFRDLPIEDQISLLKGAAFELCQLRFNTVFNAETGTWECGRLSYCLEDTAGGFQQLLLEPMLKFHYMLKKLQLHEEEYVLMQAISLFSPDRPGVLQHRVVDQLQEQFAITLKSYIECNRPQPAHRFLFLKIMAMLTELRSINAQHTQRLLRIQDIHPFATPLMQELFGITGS
(qHTS replaces the single test concentration by a dilution series.)
Consider `C=CCCCCCCCCCCCC`, for which the Potency entry is “inactive”.

With `C=C(C)C(=O)OCCOP(=O)(O)OCCOC(=O)C(=C)C`, the Potency result was “inactive”.

Consider `CC(C)C[C@H](NC(=O)CNC(=O)[C@H](Cc1ccc(O)cc1)NC(=O)[C@H](CO)NC(=O)[C@H](Cc1c[nH]c2ccccc12)NC(=O)[C@H](Cc1cnc[nH]1)NC(=O)[C@@H]1CCC(=O)N1)C(=O)N[C@@H](CCCN=C(N)N)C(=O)N1CCC[C@H]1C(=O)NCC(N)=O` (stereo in doubt), for which the Potency entry is “inactive”.

For the compound `O=C(CS(=O)Cc1ccco1)NC/C=C\COc1cc(CN2CCCCC2)ccn1` (stereo unspecified), the Potency entry is “inactive”.

As for `C=COCCOCCOCCOC=C`, the Potency entry was “inactive”.

As to `Cc1cccc(OCC(O)CNC(C)(C)C)c1C` (stereo unspecified), the Potency result is “inactive”.

As for `C=C(C)C(=O)OCCNC(C)(C)C`, the Potency result was “inactive”.

Take `FC(F)(F)c1ccccc1-n1ccnc1`: the Potency result was “inactive”.

Take `NCCS`: the Potency entry was “inactive”.

In the case of `COP(=O)(OC)OC(c1ccc(Cl)cc1)P(=O)(OC)OC` (stereo unspecified), the Potency result is “inactive”.

With `COc1ccc(-c2cc(=O)c3c(O)cc(O[C@@H]4O[C@H](CO[C@@H]5O[C@@H](C)[C@H](O)[C@@H](O)[C@H]5O)[C@@H](O)[C@H](O)[C@H]4O)cc3o2)cc1O`, the Potency result is “inactive”.

For the compound `Cc1nc2n(c(=O)c1CCN1CCC(c3noc4cc(F)ccc34)CC1)CCC[C@H]2O`, the activation is 13.9% [at 19 µM].

Regarding `C[C@H](N)[C@H](O)c1cccc(O)c1`, the Potency result was “inactive”.

Take `COc1cc(C(=S)N2CCOCC2)cc(OC)c1OC`: the Potency entry is “inactive”.

In the case of `CC(C)C(=O)OCc1cccc(OC(=O)[C@@H]2N3C(=O)[C@@H](NC(=O)Cc4ccccc4)[C@H]3SC2(C)C)c1`, the Potency result is “inactive”.

Consider `OCCCCC(O)CO` (stereo unspecified), for which the Potency result was “inactive”.

Consider `CC(S)C(=O)NCC(=O)O` (stereo unspecified), for which the Potency entry was “inactive”.

For `Cc1cccc(C)c1OCC(C)N` (stereo unspecified), the Potency result was “inactive”.

In the case of `CC/C=C\CC1=C(C)CCC1=O`, the Potency is 34.4 µM (active).

`CC(=O)CCCCn1c(=O)c2c(ncn2C)n(C)c1=O`: the Potency result is “inactive”.

Turning to `C[C@@H](O)[C@H]1C(=O)N2C(C(=O)O)=C(SCCN=CN)C[C@H]12`, the Potency result is “inactive”.

On to `CCN1CCc2nc(N)oc2CC1`, for which the Potency result was “inactive”.

Regarding `C[C@H](CCC(=O)O)[C@H]1CC[C@H]2[C@@H]3C(=O)C[C@@H]4CC(=O)CC[C@]4(C)[C@H]3CC(=O)[C@]12C`, the Potency result was “inactive”.

With `O=C1c2ccccc2C(=O)C1c1ccccc1`, the Potency result is “inactive”.

Take `Cc1cc2cc3c(C)cc(=O)oc3c(C)c2o1`: the Potency was 5.96 µM (active).

Turning to `CC(=C(CCOC(=O)C(C)C)SSC(CCOC(=O)C(C)C)=C(C)N(C=O)Cc1cnc(C)nc1N)N(C=O)Cc1cnc(C)nc1N`, the Potency result was “inactive”.

For the compound `CC1(CO)CN(c2ccccc2)NC1=O` (stereo unspecified), the Potency is 61.1 µM (active).

Consider `Nc1ncnc(Nc2ccccc2)n1`, for which the Potency entry is “inactive”.

Turning to `C=C(C)C(=O)OCCN(CC)CC`, the Potency entry was “inactive”.

For the compound `C=C(C)C1CCC(C)(O)CC1` (stereo unspecified), the Potency entry was “inactive”.

As for `CO[C@@H]1[C@@H](OC(N)=O)[C@@H](O)[C@H](Oc2ccc3c(O)c(NC(=O)c4ccc(O)c(CC=C(C)C)c4)c(=O)oc3c2C)OC1(C)C`, the Potency result is “inactive”.

As to `CCOc1cc(NC(C)=O)ccc1C(=O)OC`, the Potency result was “inactive”.

For the compound `COCCOCCOCCOCCOCCO`, the Potency entry was “inactive”.

Consider `O=C1c2ccccc2C(=O)c2cc(S(=O)(=O)O)ccc21`, for which the Potency was 48.7 µM (active).
